The whole screen tested about 350,000 compounds, of which about 2,300 (0.66%) were called active.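 How the source made its calls: active means mean inhibition of at least 50% after viability correction, with every replicate also passing that limit; inconclusive means mean reaches 50% but only one of two replicates passes; inactive means the rest.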 The list comes from a sample in which actives are over-represented; it also holds similar structures and randomly drawn compounds.

This assay can be described thus: EWS/Fli-driven NR0B1 reporter inhibitors, primary screen, A673 cells, NR0B1 luciferase, luminescence, MLPCN library (AID 651661).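 Further: firefly luciferase signal divided by Alamar Blue viability fluorescence both relative to DMSO.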 The conditions noted are these: viability-normalised, at 12.6 µM, stronger effect = higher value.
For orientation: inhibition means the change of the read-out against control, counted positive when it falls. For the compound `O=C(Nc1ccc(F)cc1)c1ccc(S(=O)(=O)NCc2cccnc2)cc1`, the inhibition is 14.9% (inactive).

Consider `CO[C@H]1CN(C)C(=O)c2ccc(NS(=O)(=O)c3ccccc3)cc2OC[C@H](C)N(Cc2nccs2)C[C@@H]1C`, for which the inhibition was 3.5% (inactive).

Consider `O=C(C1CCOCC1)N1CC(=O)N2[C@H](CO)[C@H](c3ccc(C#Cc4cccc(F)c4)cc3)[C@H]2C1`, for which the inhibition was 3.5% (inactive).

For the compound `O=C([C@H]1[C@H](CO)[C@H]2Cn3c(cccc3=O)[C@@H]1N2Cc1cocn1)N1CCCCC1`, the inhibition is -0.44% (inactive).

As for `S=C(NCc1ccc2c(c1)OCO2)NCc1ccco1`, the inhibition was -23.2% (inactive).

For `O=C(NC1CCCC1)N1CC(=O)N2[C@H](C1)[C@H](c1ccc(/C=C/c3ccccc3)cc1)[C@@H]2CO`, the inhibition is 3.76% (inactive).

Regarding `Cc1cccc(NS(=O)(=O)c2ccc(-c3cnc(C4CC4)o3)cc2)c1`, the inhibition is 53.1% (active).

Take `COc1ccc(NC(=O)C2Cc3c(-c4ccc5c(c4)OCO5)ccnc3O2)cn1` (stereo not given): the inhibition is 52.6% (active).

On to `COC(=O)Cc1[nH]n(-c2nc3ccccc3s2)c(=O)c1C(C)=Nc1ccc(OC)cc1`, for which the inhibition is 67.1% (active).

Turning to `COc1ccc(/C=C/C(=O)OCC(=O)NC2CCCCCC2)cc1OC`, the inhibition was -1.04% (inactive).

With `CO[C@H]1CN(C)C(=O)c2ccc(NC(C)=O)cc2OC[C@H](C)N(C(=O)Cc2ccccn2)C[C@@H]1C`, the inhibition is -1.41% (inactive).

Turning to `CCCC#Cc1ccc2c(c1)O[C@H](CN(C)C(=O)C1CCCCC1)[C@H](C)CN([C@H](C)CO)S2(=O)=O`, the inhibition was 9.13% (inactive).

As to `COc1cc2[nH]c(=S)n(Cc3ccc(F)cc3)c(=O)c2cc1OC`, the inhibition is 11.2% (inactive).

As for `COc1ccc(-c2nc3ccc(Br)cn3c2Cc2ccc(C)cc2)cc1OC`, the inhibition is -33.3% (inactive).

With `Cc1cccc(CS(=O)(=O)c2ncc(Cl)c(C(=O)Nc3ccc(F)cc3)n2)c1`, the inhibition was 60.6% (active).

Take `C[C@@H]1CN([C@H](C)CO)C(=O)Cc2cc(NC(=O)C3CCCCC3)ccc2O[C@H]1CN(C)S(=O)(=O)c1ccc(Cl)cc1`: the inhibition is 4.11% (inactive).

`O=C(C[C@@H]1CC[C@H](NC(=O)C2CC2)[C@H](CO)O1)NCc1ccccc1Cl`: the inhibition is -4.63% (inactive).

Regarding `CC(=O)Nc1cccc(-c2ccnc3c2CC(C)(C(=O)NCc2ccco2)O3)c1` (stereo not given), the inhibition was 47.3% (inactive).

With `CNC(=O)C[C@@H]1CC[C@H]2[C@@H](COc3ccc(NC(=O)NCc4ccccc4)cc3C(=O)N2C)O1`, the inhibition was -5.62% (inactive).

Consider `Cc1ccccc1S(=O)(=O)N1[C@@H]2CNC[C@H]1C2c1ccc(-c2cccnc2)cc1` (stereo not given in full), for which the inhibition was -4.81% (inactive).

For `CC(C)C(C)NC(=O)COc1nc2ccccc2nc1N(C)C1CCCCC1` (stereo not given), the inhibition was 6.59% (inactive).

On to `COC(=O)C[C@@H]1CC[C@@H]2[C@H](COc3ccc(NC(=O)Nc4cccc(F)c4)cc3C(=O)N2C)O1`, for which the inhibition is 33.6% (inactive).

As for `Cc1nc(N=C(N)N)nc2c(C)cccc12`, the inhibition was 34.9% (inactive).

On to `COc1cc(SC)ccc1C(=O)NNC(=O)C1COc2ccccc2O1` (stereo not given), for which the inhibition was -2.85% (inactive).

Regarding `Brc1ccc2ncnc(NCc3cccnc3)c2c1`, the inhibition was -8.78% (inactive).

For the compound `CCN1/C(=C\c2ccc3ccccc3[n+]2CC)Sc2cc(C)ccc21`, the inhibition is 56.7% (active).

Regarding `Cc1ccc(S(=O)(=O)NC[C@H]2CC[C@@H]3[C@@H](CN3Cc3ccccc3C(=O)O)O2)cc1`, the inhibition was 4.08% (inactive).

With `CO[C@@H]1CN(C)C(=O)c2ccc(NC(=O)c3ccc(F)cc3)cc2OC[C@H](C)N(C)C[C@H]1C`, the inhibition is 4.5% (inactive).

For the compound `C[C@H]1CCCCO[C@@H](CN(C)Cc2ccc3c(c2)OCO3)[C@@H](C)CN([C@@H](C)CO)C(=O)c2cc(NC(=O)Nc3ccc(F)cc3)ccc2O1`, the inhibition was 73.8% (active).

As for `COc1ccc(-c2nc(-c3ccccc3)no2)c(OC)c1`, the inhibition is 77.6% (active).

Regarding `CCCNC(=O)[C@H]1[C@H](CO)[C@H]2Cn3c(cccc3=O)[C@H]2N1Cc1ccccc1Cl`, the inhibition was -2.68% (inactive).

As to `COc1cccc(S(=O)(=O)N(C)C[C@@H]2Oc3ncc(-c4cccc(C(=O)N(C)C)c4)cc3C(=O)N([C@H](C)CO)C[C@H]2C)c1`, the inhibition was -6.58% (inactive).

Regarding `CCC(=O)N(C)C[C@H]1Oc2cc(-c3ccccc3F)ccc2S(=O)(=O)N([C@H](C)CO)C[C@@H]1C`, the inhibition is 1.15% (inactive).

For `COc1cc(OC)c(C(=O)NCc2ccc3c(c2)OCO3)cc1OC`, the inhibition is 9.01% (inactive).

For the compound `C[C@H]1CN([C@@H](C)CO)C(=O)c2c(c3ccccc3n2C)-c2ccccc2CO[C@H]1CN(C)C(=O)Nc1ccc(F)cc1`, the inhibition was -3.34% (inactive).

On to `O=C(C1CCC1)N1CCN(c2ccccc2)CC1`, for which the inhibition was -2.08% (inactive).

For the compound `CC(C)C(=O)Nc1ccc2c(c1)C(=O)N(C)[C@H]1CC[C@H](CC(=O)NCc3ccc(F)cc3)O[C@H]1CO2`, the inhibition is -4.82% (inactive).

Turning to `CC(=O)Nc1ccc(C=Cc2ccc([N+](=O)[O-])cc2)cc1`, the inhibition is -72.7% (inactive).

On to `COc1ccc(-c2ccccc2[C@@H]2[C@@H](C#N)N(C(=O)NC3CCCC3)[C@H]2CO)cc1`, for which the inhibition is 4.32% (inactive).

As for `Cc1ccccc1-c1ccc([C@H]2[C@@H](CO)N3C(=O)CN(C(=O)c4ccncc4)C[C@H]23)cc1`, the inhibition is 0.78% (inactive).

Consider `CCNC(=O)C[C@@H]1CC[C@@H]2[C@@H](COc3ccc(NC(=O)Nc4ccccc4F)cc3C(=O)N2C)O1`, for which the inhibition was -3.28% (inactive).

With `CO[C@@H]1CN(C)C(=O)c2cc(NC(=O)C3CC3)ccc2OC[C@@H](C)N(C(=O)c2ccncc2)C[C@H]1C`, the inhibition was 2.15% (inactive).

In the case of `CC(=O)N1[C@H](C(=O)N(C)C)[C@@H](CO)[C@@H]2Cn3c(ccc(-c4ccccc4)c3=O)[C@@H]21`, the inhibition is 0.262% (inactive).

The record behind these values is PubChem BioAssay AID651661 (Broad Institute, 2012).
